39 compounds from PubChem BioAssay (NCI) can be followed below.

Molecules are shown by their SMILES. About 79,000 compounds went through this panel and 15% of them were active in at least one assay; those are over-represented in the sample as a whole. Values without a mark were called inactive. Active and inactive are the calls of the source. Rule as the data show it: active = growth inhibition above about 70%; inactive = the rest.

Test [1] is described as follows: NCI Yeast Anticancer Drug Screen. Data for the rad50 strain (AID 155).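 Also: 0% = growth of vehicle-only cultures of the same strain.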 Particulars: S. cerevisiae rad50 strain growth inhibition; at 50.0 µM; hits give high values. Summed up:
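Compounds were tested on a yeast strain with an engineered DNA damage repair alteration; the reported value is growth inhibition normalised to vehicle treatment.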

Test [2] is described as follows: NCI Yeast Anticancer Drug Screen. Data for the mec2-1 strain (AID 157). The following applies: S. cerevisiae mec2-1 strain, at 50.0 µM, hits give high values. The essentials: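 Yeast mec2-1 mutant treated with compound. Readout: growth inhibition vs vehicle controls.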
Test [3] in a line: NCI Yeast Anticancer Drug Screen. Data for the sgs1 mgt1 strain (AID 161).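 Also: 0% = growth of cultures given vehicle only.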 The following applies: S. cerevisiae sgs1 mgt1 strain, at 50.0 µM, hits give high values. The essentials:
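Genetically altered yeast, compound exposure, growth inhibition relative to vehicle.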

Test [4] can be described thus: NCI Yeast Anticancer Drug Screen. Data for the cln2 rad14 strain (AID 165).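 Also: 0% = growth equal to vehicle treated cultures.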 Particulars: S. cerevisiae cln2 rad14 strain, at 50.0 µM, hits give high values. The essentials: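 cln2 rad14 yeast strain; compound exposure; growth inhibition read vs vehicle controls.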
Test [5] is described as follows: NCI Yeast Anticancer Drug Screen. Data for the bub3 strain (AID 167). Particulars: S. cerevisiae bub3 mutant strain, at 50.0 µM, hits give high values. Summed up:
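Growth of a checkpoint-deficient yeast mutant is measured after compound exposure. Values represent inhibition relative to vehicle.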

Test [6] in a line: NCI Yeast Anticancer Drug Screen. Data for the mlh1 rad18 strain (AID 175). The following applies: S. cerevisiae mlh1 rad18 strain growth inhibition; at 50.0 µM; hits give high values. The essentials:
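Yeast w/ defined DNA-repair lesions; compound exposure; growth vs vehicle controls → % inhibition.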

Consider `CC1(C)O[C@]2(C)CC[C@@H]1[C@@H](O)[C@@H]2N1CCCC1`, for which the growth inhibition is 1.75% in test [1]; -8.6% in test [2]; -6.75% in test [3]; -33.4% in test [4]; -6.75% in test [5]; 0.15% in test [6].

For `O=P(O)(O)SP(=O)(O)O.[Zn+2]`, the growth inhibition was -20.9% in test [1]; 9.55% in test [2]; -15.8% in test [3]; -8.7% in test [4]; -12.6% in test [5]; -1.35% in test [6].

For the compound `COc1ccc2c3c1OC1C(O)C=CC4C(C2)N(N=O)CCC341` (centres undefined), the growth inhibition was -3.2% in test [1]; 9.6% in test [2]; -4.2% in test [3]; 11.5% in test [4]; 5.25% in test [5]; 21.7% in test [6].

For `OCC(S)CS` (centres undefined), the growth inhibition was 17.4% in test [1]; -26.4% in test [2]; 12.6% in test [3]; 2.9% in test [4]; 9.55% in test [5]; -13.4% in test [6].

With `CCOP(=O)(OCC)Oc1ccc(SC)cc1`, the growth inhibition in test [1] is -7.85%; in test [2], -14.3%; in test [3] it was -9.65%; in test [4], -14.9%; in test [5], 12.9%; in test [6], -14.8%.

As for `COP1(=S)OCC2CCC[C@@H]2O1` (some centres undefined), the growth inhibition in test [1] was -19.5%; in test [2], -26.4%; in test [3], -33%; in test [4], 3.2%; in test [5], -21.9%; in test [6] it was -32.1%.

`COc1cc2c(cc1OC)C(c1ccc(O)c(O)c1)CNC2` (centres undefined): the growth inhibition in test [1] is -27.8%; in test [2] it was -7.9%; in test [3], -31.1%; in test [4], -10.1%; in test [5], -21.1%; in test [6], -5.3%.

`CC1OC(OC2C(O)CC(OC3C(O)CC(OC4CCC5(C)C(CCC6C5CCC5(C)C(C7=CC(=O)OC7)C(O)CC65O)C4)OC3C)OC2C)CC(O)C1O` (centres undefined): the growth inhibition was -12.8% in test [1]; 10.6% in test [2]; -19.1% in test [3]; -13.1% in test [4]; -5.45% in test [5]; 27.6% in test [6].

As for `CCCCOCN(CCc1ccccc1)COCCCC`, the growth inhibition is 15.7% in test [1]; 5.8% in test [2]; 24.2% in test [3]; 19.2% in test [4]; 10.2% in test [5]; 25.6% in test [6].

Regarding `Clc1ccc(C(c2ccc(Cl)cc2)c2ccccn2)cc1`, the growth inhibition in test [1] is 98.5% (active); in test [2] it was 98.3% (active); in test [3], 98.5% (active); in test [4], 97.8% (active); in test [5], 98.3% (active); in test [6], 98.4% (active).

In the case of `Nc1nc(N)c(N)c(N)n1`, the growth inhibition in test [1] is 3.05%; in test [2], 1.8%; in test [3] it was 14.6%; in test [4], -3.05%; in test [5] it was -3.05%; in test [6], 34.2%.

Turning to `S=P1(c2ccccc2)C=C(N2CCCC2)CC1` (centres undefined), the growth inhibition in test [1] was 20.4%; in test [2] it was 20.2%; in test [3], 16.6%; in test [4], 1.7%; in test [5] it was 11.7%; in test [6], 20.4%.

Take `Cc1ccc(S(N)(=O)=O)cc1` (tested in a mixture with another compound): the growth inhibition was 14.9% in test [1]; 7.9% in test [2]; 8.8% in test [3]; 10.8% in test [4]; 29.4% in test [5]; 13% in test [6].

As to `CCOP(=O)(OCC)Oc1c(Cl)c(Cl)c(Cl)c(Cl)c1Cl`, the growth inhibition is 70.3% (active) in test [1]; 47.4% in test [2]; 86% (active) in test [3]; 28.4% in test [4]; 23.9% in test [5]; 78.5% (active) in test [6].

Regarding `[Cl][Sn]1([Cl])[CH2]CC[CH2][Sn]([Cl])([Cl])[CH2]CC[CH2]1`, the growth inhibition in test [1] is 3.4%; in test [2], 34%; in test [3] it was -13.1%; in test [4], 39.4%; in test [5], -5.4%; in test [6], 27.4%.

Take `Cc1cc(C)c(C#N)c(SSC(Cl)(Cl)Cl)n1`: the growth inhibition in test [1] was 5.75%; in test [2] it was 18.9%; in test [3] it was 59.2%; in test [4], 15.1%; in test [5], 61.9%; in test [6], 40.9%.

As for `CCCCOP(=O)(O)SP(=O)(O)OCCCC`, the growth inhibition in test [1] is -13.8%; in test [2], 17.1%; in test [3], 10.6%; in test [4], 20.9%; in test [5], 2.3%; in test [6], -3%.

As for `C1CCNCC1.COc1ccccc1C(=O)[CH-]C(=O)C(F)(F)F.COc1ccccc1C(=O)[CH-]C(=O)C(F)(F)F.COc1ccccc1C(=O)[CH-]C(=O)C(F)(F)F.COc1ccccc1C(=O)[CH-]C(=O)C(F)(F)F.[Eu+3]`, the growth inhibition was 56.3% in test [1]; 48.5% in test [2]; 48.9% in test [3]; 34.1% in test [4]; 29.8% in test [5]; 64.5% in test [6].

Regarding `CCCC(=O)[O-].CCCC(=O)[O-].NCCN.NCCN.[Co+3].[O-][Cl+3]([O-])([O-])[O-]`, the growth inhibition was -18.5% in test [1]; 19.1% in test [2]; -5.1% in test [3]; 23% in test [4]; -0.45% in test [5]; -1.75% in test [6].

With `CCc1ccc([N+](=O)[O-])cc1`, the growth inhibition in test [1] is -9.25%; in test [2] it was -12%; in test [3], -19.7%; in test [4] it was -29.4%; in test [5], 1.35%; in test [6], 10.5%.

On to `CCC1(C(C)=O)CN2CCc3cc(OC)c(OC)cc3C2N2CCc3ccc(OC)c(OC)c3C21` (centres undefined), for which the growth inhibition was 96.9% (active) in test [1]; 97.8% (active) in test [2]; 97.7% (active) in test [3]; 96.7% (active) in test [4]; 98.5% (active) in test [5]; 98% (active) in test [6].

Consider `CS(=O)(=O)c1ccc([As](=O)(O)O)cc1`, for which the growth inhibition in test [1] was 5.7%; in test [2], 0.1%; in test [3] it was 20.6%; in test [4] it was -34.1%; in test [5], 5.2%; in test [6], -11.8%.

As to `COc1ccn(C)c(=O)c1C#N`, the growth inhibition in test [1] was 3.15%; in test [2] it was 0.3%; in test [3], -6.35%; in test [4], 5.6%; in test [5] it was 2.15%; in test [6], -2.4%.

For the compound `COc1ccc(CCF)cc1`, the growth inhibition was -4.95% in test [1]; 4% in test [2]; -0.7% in test [3]; -9.85% in test [4]; 4.4% in test [5]; -3.85% in test [6].

With `CS(=N)(=O)CCC(N)C(=O)O` (centres undefined) (tested in a mixture with another compound), the growth inhibition was 4.7% in test [1]; 21.2% in test [2]; -12.8% in test [3]; -1.95% in test [4]; 17.8% in test [5]; 2.1% in test [6].

As for `CC(C)(C)OO`, the growth inhibition in test [1] is 5.35%; in test [2], 7.05%; in test [3], 0.95%; in test [4] it was -0.6%; in test [5] it was 22.4%; in test [6], -17%.

On to `OC(c1ccc2ccccc2n1)C1CCCCN1` (centres undefined), for which the growth inhibition was 14.2% in test [1]; -6.45% in test [2]; 7.05% in test [3]; -8.15% in test [4]; -1.7% in test [5]; 11.1% in test [6].

`CC(C)C(Br)C(=O)O` (centres undefined): the growth inhibition in test [1] is -6.85%; in test [2] it was -16.6%; in test [3], -21.1%; in test [4], -41.5%; in test [5], -9.5%; in test [6], 2.1%.

On to `CCCCn1c(C)c(C(=O)OCC)c2cc(OCc3ccc(C(=O)Nn4c(C)ccc4C)cc3)c(Br)cc21`, for which the growth inhibition in test [1] is 7.1%; in test [2], -30.7%; in test [3], -15.5%; in test [4], -18.6%; in test [5] it was -27.4%; in test [6], -20.1%.

As to `O.O=[N+]([O-])O.[NH2-].[NH2-].[Pt+2]`, the growth inhibition was 22.9% in test [1]; 20.4% in test [2]; 8.6% in test [3]; 15.2% in test [4]; 4.55% in test [5]; 31.4% in test [6].

As for `COc1cc(C2c3cc4c(cc3[C@@H](OC)[C@H]3COC(=O)C23)OCO4)cc(OC)c1O` (some centres undefined), the growth inhibition in test [1] is 89.5% (active); in test [2], 90% (active); in test [3] it was 86.4% (active); in test [4] it was 85.1% (active); in test [5], 89.3% (active); in test [6] it was 88.7% (active).

`O=Cc1ccccc1O.[Zn+2]`: the growth inhibition in test [1] was 9.25%; in test [2] it was 6.2%; in test [3], 2.8%; in test [4], 3.6%; in test [5] it was 0.75%; in test [6] it was 1.6%.

For the compound `[C-]#[N+]CS(=O)(=O)c1ccc(C)cc1`, the growth inhibition in test [1] is -17.4%; in test [2], -11.1%; in test [3] it was -7.3%; in test [4], 11.1%; in test [5] it was 3.85%; in test [6], 1.4%.

`CN1C2CCC1CC(OC(=O)/C=C\c1ccccc1)C2` (centres undefined): the growth inhibition in test [1] is 29%; in test [2], -7.7%; in test [3] it was -5.45%; in test [4] it was 1.95%; in test [5] it was 8.45%; in test [6], 9.6%.

For `CCOP12(OCC)NC(=O)OC1(C(F)(F)F)c1ccccc1O2` (centres undefined), the growth inhibition was -19.4% in test [1]; 3.9% in test [2]; -38% in test [3]; -7% in test [4]; -26.4% in test [5]; -36.4% in test [6].

As for `O=c1cc(CCl)occ1O`, the growth inhibition in test [1] is 7.35%; in test [2] it was 19.5%; in test [3] it was 20.6%; in test [4], -5.75%; in test [5] it was 16.1%; in test [6], 15.1%.

For `O=NNc1cccnc1`, the growth inhibition was -1.05% in test [1]; -17.1% in test [2]; -2.35% in test [3]; 4.45% in test [4]; -4.8% in test [5]; -38% in test [6].

Take `Cc1cn([C@H]2CC3C(CON3C)O2)c(=O)[nH]c1=O` (some centres undefined): the growth inhibition was 3.3% in test [1]; 7.55% in test [2]; 1.15% in test [3]; -3.55% in test [4]; -8.55% in test [5]; -37.4% in test [6].

For the compound `O=NN1CCCCCC1C(=O)O` (centres undefined), the growth inhibition is -22.1% in test [1]; 1% in test [2]; -20.9% in test [3]; -24.7% in test [4]; 2.7% in test [5]; -0.25% in test [6].
